Screening data as filed in PubChem BioAssay.
Compounds with a hit are over-represented: about 4.8% of the library has one in this group of screens.
DAX1 inh-1: blocks DAX1 repression of SF-1 activated StAR promoter | HEK293T StAR-luciferase reporter, SF-1/DAX-1 repression relief | inhibition, % at 6.8 µM | 370,000 tested, 1.1% active;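 active means inhibition above the mean over all tested compounds plus 3 SD, cut at about 3.6% in these data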;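 further: 0% = DAX-1 cells with DMSO and 100% = cells lacking DAX-1 with DMSO; higher inhibition means more luminescence from relief of DAX-1 repression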
SMARCA2 activ: SMARCA2 function activation, primary screen | activation, % at 9.1 µM | MG213 cells, MMTV-luciferase reporter, dexamethasone, overnight | 370,000 tested, 1% active; in the data active means activation above about 7.8%;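 further: 0% = vehicle wells and 100% = reference activator wells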
DAX1 inh-2: NR0B1 (DAX1) inhibition | P51843 | HEK293 Gal4-DAX1 luciferase reporter, luminescence | inhibition, % at 6.75 µM | 340,000 tested, 0.99% active | AID 504766;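 active means inhibition above the mean over all tested compounds plus 3 SD, cut at about 4.2% in these data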;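 further: 0% = DAX1-transfected cells with DMSO and 100% = empty-vector control cells with DMSO; inhibition shows as a rise in luminescence from relieved DAX1 repression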
ssDAF12 agonist: activates DAF-12 receptor from parasite S. stercoralis. HEK293 ssDAF-12/GRIP1 lit1-tk-luc reporter, luminescence; % of 3 µM dafachronic acid response. activation, % at 6.8 µM. 370,000 tested, 1% active. AID 652126;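 active means activation above the mean over all tested compounds plus 3 SD, cut at about 0.9% in these data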;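 further: 0% = DMSO-only wells and 100% = 3 µM delta7-dafachronic acid wells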
hgDAF12 agonist: agonists of H. glycines DAF-12 nuclear receptor; 370,000 tested, 1.8% active; HEK293 GAL4-hgDAF12 UAS-luciferase reporter, agonist luminescence; normalized to butyrate control; activation, % at 6.8 µM;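 active means activation above a cutoff set at the mean of all screened compounds plus 3 SD, cut at about 10% in these data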;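 further: 0% = DMSO wells and 100% = sodium butyrate wells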
hcDAF12 agonist: activates DAF-12 receptor from parasite H. contortus; 370,000 tested, 1.4% active; activation, % at 6.8 µM; HEK293 hcDAF-12 lit1-tk-luc reporter, luminescence; 0% DMSO, 100% Δ7-dafachronic acid;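 active means activation above the mean of all tested compounds plus 3 SD, cut at about 5.5% in these data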;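 further: 100% = response to 3 µM Δ7-dafachronic acid high control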
DAX1 conf: NR0B1 (human) inhibition, confirmation; shares compounds with DAX1 inh-1; inhibition, % at 6.8 µM; 2,400 tested, 87% active; HEK293T StAR-promoter luciferase reporter, SF-1/DAX-1 repression; AID 652134;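 active means inhibition above the average of every tested compound plus 3 SD, cut at about 3.8% in these data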;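 further: 0% = DAX-1 cells with DMSO and 100% = no DAX-1 control cells with DMSO; active compounds raise luminescence by relieving repression of the StAR reporter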
SF1 AF2mut Luc: nonselective inhibitor or artifact in SF-1 mutant DAX1 counter-screen; AID 652136; HEK293 StAR-luciferase, SF-1 AF2 mutant, luminescence; inhibition, % at 6.8 µM; 2,400 tested, 78% active; shares compounds with DAX1 inh-1;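 active means inhibition above the mean of all tested compounds plus 3 SD, cut at about 3% in these data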;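 further: 0% = DAX-1 transfected cells with DMSO and 100% = cells without DAX-1 with DMSO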
SMARCA2 act conf: SMARCA2 activation, confirmation screen. MG213 cells, MMTV-luciferase with dexamethasone, luminescence, overnight; MG213 cells expressing E1A, Rb sequestered; DMSO wells 0%, reference activator 100%. 3,500 tested, 30% active. shares compounds with SMARCA2 activ. AID 652260. activation, % at 9.1 µM;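 active means activation above its plate's cutoff, the mean activation of tested wells plus 3 SD, cut at about 7.9% in these data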
VP16 Luc act: activates GAL4-VP16 luciferase, flagging SMARCA2 activator hits | 3,500 tested, 41% active | HEK293 GAL4-VP16 pG5luc reporter, luciferase luminescence; scaled: DMSO wells 0%, SAHA wells 100% | activation, % at 9.1 µM | AID 686939 | shares compounds with SMARCA2 activ;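 active means activation above the solvent-only control well mean plus 3 SD, averaged across control plates, cut at about 5.2% in these data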
LXRb hcDAF ctr: LXR-beta agonism as hcDAF-12 counter-screen | shares compounds with hcDAF12 agonist | HEK293 Gal4-LXR tk-luc reporter, luminescence, 24 h; normalized: DMSO 0%, positive control 100% | activation, % at 6.8 µM | 3,400 tested, under 10 active | AID 743027;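 active means mean percent activation of the reporter above a cutoff set as the average over tested compounds plus their standard deviation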
Target sequence (P55055 whole entry, looked up, the tested form may be a part): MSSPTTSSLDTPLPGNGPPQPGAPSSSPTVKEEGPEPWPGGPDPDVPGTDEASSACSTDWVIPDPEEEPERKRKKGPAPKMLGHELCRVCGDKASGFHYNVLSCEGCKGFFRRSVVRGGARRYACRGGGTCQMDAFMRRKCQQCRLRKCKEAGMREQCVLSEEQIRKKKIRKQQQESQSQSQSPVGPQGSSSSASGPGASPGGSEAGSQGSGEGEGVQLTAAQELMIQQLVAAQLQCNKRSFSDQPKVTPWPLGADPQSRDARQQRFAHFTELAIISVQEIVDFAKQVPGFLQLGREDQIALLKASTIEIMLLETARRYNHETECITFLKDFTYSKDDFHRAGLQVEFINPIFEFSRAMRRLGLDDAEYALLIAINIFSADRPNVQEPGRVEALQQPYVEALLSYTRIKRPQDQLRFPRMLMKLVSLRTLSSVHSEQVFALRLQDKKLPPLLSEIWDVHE
hcDAF12 conf: confirmation of H. contortus DAF-12 agonists; shares compounds with hcDAF12 agonist; HEK293 hcDAF-12 lit1-tk-luc reporter, luminescence; % of Δ7-dafachronic acid response; activation, % at 6.8 µM; 3,400 tested, 61% active; AID 743032;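 active means mean activation across triplicate tests above the threshold derived from the earlier primary screen, cut at about 5.5% in these data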;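 further: 0% = DMSO only wells and 100% = 3 µM Δ7-dafachronic acid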
hgDAF12 conf: confirmation of H. glycines DAF-12 agonists; activation, % at 6.8 µM; shares compounds with hgDAF12 agonist; 3,300 tested, 80% active; HEK293 GAL4-hgDAF12 luciferase reporter, agonist mode; percent of butyrate response;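 active means mean activation over triplicate wells above the hit cutoff derived from the earlier primary screen, cut at about 11% in these data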;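 further: 0% = DMSO low control and 100% = 2 mM sodium butyrate high control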
LXR ag 2: activates human LXR-beta, counter-screen for DAF-12 agonists | shares compounds with hgDAF12 agonist | HEK293 Gal4-LXR luciferase reporter, 24 h | activation, % at 6.8 µM | 3,300 tested, under 10 active;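 active means mean activation of the triplicate above a set limit carried over from the primary screen, none filed active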
* hit, by the source's call; x = no result shown.

SMILES	DAX1 inh-1	SMARCA2 activ	DAX1 inh-2	ssDAF12 agonist	hgDAF12 agonist	hcDAF12 agonist	SMARCA2 act conf	VP16 Luc act	others
CCN(CC)c1ccc(CN(C)CCc2ccc(OC)c(OC)c2)cc1	-1	4	0	-1	0	-1	x	x
CCCCN1C(=O)NC(=O)C2(Cc3c(nc4ccccn4c3=O)N3CCc4ccccc4C32)C1=O (centres undefined)	0	1	-1	0	0	6.0*	x	x
Cc1ccsc1C(=O)C1CCCN(Cc2cnn(C)c2)C1 (centres undefined)	0	-3	-1	-1	-4	0	x	x
CN(C)C(=O)Oc1ccc(OC(=O)c2ccccc2)cc1	0	11*	0	-2	1	0	8.2*	-1
N=C1c2ccccc2CN1CC(=O)c1ccccc1	7.0*	3	2	2.6*	20*	23*	x	x	DAX1 conf=11*;SF1 AF2mut Luc=7.2*;LXRb hcDAF ctr=1;hcDAF12 conf=7.3*;hgDAF12 conf=24*;LXR ag 2=1
COC(=O)C(O)(c1ccc(NC(=O)c2ccccc2)cc1)C(F)(F)F (centres undefined)	0	0	1	-1	4	1	x	x
Clc1ccc2c(c1)C(c1ccccc1Cl)=NCc1nnc(Br)n1-2	0	-1	0	-1	-3	-2	x	x
CC(=O)N1CCN(CC(=O)Nc2ccc(C#N)c(Cl)c2)CC1	0	4	3	-2	0	-1	x	x
CNC(=O)Oc1ccc(-c2cn3cc(Cl)ccc3n2)cc1	6.1*	6	-1	1.6*	14*	6.4*	x	x	DAX1 conf=9.8*;SF1 AF2mut Luc=3.5*;hgDAF12 conf=21*;LXR ag 2=1
COc1ccc(C(=O)C2CCCN(C3CSCCSC3)C2)c(C)c1 (centres undefined)	2	-6	2	-1	-1	0	x	x
COCCOC(=O)C1=C(C)OC(N)=C(C(=O)OC)C12C(=O)Nc1ccccc12 (centres undefined)	0	-4	0	1	1	3	x	x
O=C(CCN1CCOCC1)Nc1ccc(Br)cc1C(=O)c1ccccc1	-1	-3	-1	0	-1	-1	x	x
Nc1c(C(=O)NCc2ccco2)c2nc3ccccc3nc2n1CCN1CCCCC1	-1	8.8*	-1	-1	0	-1	4	-1
O=C1C(=O)N(c2ccccc2)P(=O)(N(CCCl)CCCl)N1c1ccccc1	8.1*	3	3	0	12*	5	x	x	DAX1 conf=6.2*;SF1 AF2mut Luc=3.0*
